For 34 compounds, growth results are on record in PubChem BioAssay (NCI).

Structures are written as SMILES. The panel holds about 83,000 compounds, 20% with a hit somewhere; the sample as a whole holds those more often.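 Growth was measured after 48 h exposure to one concentration of compound in 96-well plates. Values under 10 count as active.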 Values without a mark were called inactive. Calls of active or inactive are those of the source.

The test system of the experiment is HL-60(TB) leukemia. Kind of experiment: NCI-60 one-dose screen, 48 h (100 = growth as untreated, 0 = no growth, -100 = all killed). To be noted: 10 µM unless noted.
On to `COc1ccc2oc3c4[nH]c5ccccc5c4c4c(c3c2c1)C(=O)N(O)C4=O`, for which the growth is 102%. Turning to `CCCCc1nc2c(N)nc3ccccc3c2n1Cc1ccc(OC)cc1`, the growth is 31%. In the case of `CN(C)CCCOc1ccc2c(c1)CN(C(=O)c1cc(C(=O)N3Cc4cccc(F)c4C3)ccc1O)C2`, the growth was 107%. To `CS(=O)c1nccc(-c2c(-c3ccc(F)c(OCc4ccccc4)c3)nc3sccn23)n1` (centres undefined) belongs -6.35% (active).

Turning to `COc1ccc(-c2nn3c(-c4ccccc4F)nnc3s2)cc1`, the growth was 47.7%.

Regarding `COc1ccc(/C=C/C(=O)c2cccc(NC(=O)CSc3nc4ccccc4c(=O)n3-c3ccccc3)c2)cc1OC`, the growth is 98.9%. To `COC(=O)C(Cc1ccccc1)NS(=O)(=O)/N=C1\NC(=O)NC1=C(Cl)Cl` (centres undefined) belongs 96.1%.

As for `COc1ccc(-c2nc3ccc(-c4nnc(SCC(=O)Nc5ccc(C(=O)/C=C/c6ccccc6)cc5)o4)cc3[nH]2)cc1OC`, the growth was 100%.

For the compound `CC1=C(C)C(=O)C(Nc2ccc3c(c2)OCO3)=C(Br)C1=O`, the growth is 44.2%.

Turning to `CCN1C(=O)N(CC)C2C1NN=C1SC(c3ccccc3)=CC(=O)N12` (centres undefined), the growth is -2.48% (active). As for `O=C1Nc2ccc(F)cc2/C1=C\C(=O)c1ccc(NS(=O)(=O)c2ccccc2)cc1`, the figure is 33.1%; as for `CCN1CCN(Cc2cn(-c3ccc(S(N)(=O)=O)cc3)nn2)CC1`, 110%. For `Brc1cccc(-c2cc(-c3cnc4c(c3)OCCO4)n[nH]2)c1`, the growth is 21.2%. For the compound `COc1ccc(Cn2cc3c(c2-c2cc(OC)c(OC)c(OC)c2)CCCc2cnoc2-3)cc1N`, the growth is -9.82% (active). As to `CCc1ccc(NC(=O)N[C@@H](Cc2cccc(F)c2)C(=O)N[C@@H]2C(=O)N3CCC[C@H]3C(=O)N3CCCC[C@H]3C(=O)N[C@@H](CO)C(=O)N3C[C@H](C)C[C@H]3C(=O)O[C@H]2C)c(F)c1`, the growth is 13.3%. For the compound `C/C(=C(/C)C1CC1CCNC1CCC(NC(=O)OC(C)(C)C)CC1)c1ccccc1` (centres undefined), the growth was 56.6%. With `NC(N)=Nc1ccc(Oc2cccc(NC(N)=Nc3ccc(Cl)c(C(F)(F)F)c3)c2)cn1`, the growth was 0.375% (active). In the case of `C#C[C@]1(O)CC[C@H]2[C@@H]3CC=C4c5sc(Nc6cc(Cl)ccn6)nc5CC[C@]4(C)[C@H]3CC[C@@]21C`, the growth was 2.68% (active). Take `Cc1cc(C(=O)Nc2ccc(SC#N)cc2)c(C)o1`: the growth was 47.7%. As for `O=C(NNc1nc2cc(F)ccc2n2c(CN3CC4CNCC4C3)ccc12)c1cnccn1` (centres undefined), the figure is 0.485% (active). As for `C[C@@H]1C[C@H]2C(=O)OCC(NC(=O)[C@H](Cc3cc(F)cc(F)c3)NC(=O)Nc3ccc(Cl)cc3F)C(=O)N3CCC[C@H]3C(=O)N3CCCC[C@H]3C(=O)N[C@@H](C)C(=O)N2C1` (some centres undefined), the figure is 6.2% (active); as for `COc1ccc(-n2c(SCC(=O)Nc3ccc(-c4nc5ccccc5[nH]4)cc3)nc3ccccc3c2=O)cc1`, 45.6%. `CN1CCN(c2ccc3c(c2)nc(NNC(=O)c2ccncn2)c2cccn23)CC1`: the growth is 10.4%. For the compound `CCOC(=O)Nc1ccc(-c2nc(-c3cccc(O)c3)c(-c3ccnc(Br)c3)[nH]2)cc1`, the growth is -11.1% (active). As for `COc1ccc(-c2csc(N/N=C/c3c(-c4ccc(S(C)(=O)=O)cc4)nc4ccccn34)n2)cc1`, the figure is 103%. As to `COc1ccc2c(c1)c(-c1nn3cc(-c4ccncc4)nc3s1)cn2C`, the growth was -25.5% (active).

Consider `Clc1ccc(CSc2nnc(-c3ccc(Cl)cc3)n2-c2ccccc2)cc1`, for which the growth was 90.9%. Turning to `CCc1cccc(NC(=O)CNc2cc(S(=O)(=O)N(C)C)cc(C)c2C)c1`, the growth is 128%. Regarding `Nc1nc(-c2cccc([N+](=O)[O-])c2)c(N=Nc2ccc([N+](=O)[O-])cc2Cl)s1`, the growth is 6.8% (active).

As for `Cn1c(SC(C(=O)Nc2ccc(F)cc2)c2ccccc2)nc2ccccc2c1=O` (centres undefined), the growth is 103%. For the compound `O=[N+]([O-])c1ccc(-c2nnc(SCc3ccc(O)c4ncccc34)n2-c2ccccc2)cc1`, the growth is 32.5%. In the case of `COc1ccc(C(=O)c2cc(C(=O)/C=C/c3c(Cl)cccc3Cl)c3cc(C)ccn23)cc1`, the growth is 101%. To `COc1ccc(-c2nc3ccc(-c4nnc(SCC(=O)Nc5ccc(C(C)=O)cc5)o4)cc3[nH]2)cc1` belongs 83.4%.

With `O=C1Nc2ccc(Br)cc2/C1=N\c1nnc(-c2ccc(Cl)cc2)o1`, the growth was 11.1%.
